Results: PubChem BioAssay (NCATS)
Results filed as inconclusive are left out. Activity calls are given as the source filed them. Unless noted, calls follow the shape of the full dose curve.

Experiments:
[1] = molecular target: Bile acid receptor (Homo sapiens) (UniProt Q96RI1); experiment: qHTS assay for small molecule agonists of farnesoid X receptor signaling (AID 588527); conditions: HEK293T FXR-UAS-bla, beta-lactamase ratio, 16 h; activation: stronger effect = higher value;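 also: series mostly up to about 77 µM; 0% = vehicle basal and 100% = reference agonist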
Summary of the method: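 FXR-UAS-bla HEK293T cells (10% dialyzed FBS) preincubated 5-7 h at 37 C, then compounds at up to 92 uM for 16 h at 37 C. CCF4 beta-lactamase read-out after 2 h RT. Normalized to chenodeoxycholic acid (100 uM) and DMSO; Hill fit gave EC50 and efficacy.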

[2] = molecular target: Glucocorticoid receptor (Homo sapiens) (UniProt P04150); experiment: qHTS assay for small molecule antagonists of glucocorticoid receptor signaling (AID 588533; active = well fitted inhibition curve with a large enough effect in the signal ratio, with a control signal flat, not every such curve was filed as active; the % refers to the signal ratio;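 also: cells stimulated with 2 nM dexamethasone as agonist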; also: potency is read from the fitted curve at half-maximal effect)
Summary of the method: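 Antagonist-mode qHTS: compound titrations added to GRE-bla HeLa cells, then dexamethasone 2 nM final; 18 h, 37 C. CCF4 FRET fluorescence normalized to dexamethasone and DMSO; IC50 from Hill fit.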

[3] = molecular target: Peroxisome proliferator-activated receptor delta (Homo sapiens) (UniProt Q03181); experiment: qHTS assay for small molecule agonists of peroxisome proliferator-activated receptor delta signaling (AID 588534);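 also: 0% = DMSO basal wells and 100% = positive control agonist at 10 µM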
Summary of the method: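 Fluorescence from CCF4 substrate cleavage by beta-lactamase reporter, read 2 hrs at RT, measured agonist activity. Compounds were tested with 18 hrs exposure at 37 C. Concentration-response data fitted to Hill equation.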

[4] = qHTS assay for small molecule antagonists of peroxisome proliferator-activated receptor delta signaling (AID 588535); conditions: HEK293T PPARd-UAS-bla, beta-lactamase FRET ratio, 18 h; 460 nm channel;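 also: cells co-treated with a PPAR-delta agonist as stimulator during compound exposure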
Summary of the method: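 HEK293T PPAR-delta-UAS-bla cells, 4000/well, 2% charcoal/dextran FBS; 5 h 37 C; cpd titration; 18 h 37 C; CCF4 2 h RT; FI 460/530 nm; Hill fit → IC50, efficacy.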

[5] = molecular target: Thyroid hormone receptor beta (Homo sapiens) (UniProt P10828); experiment: qHTS assay for small molecule agonists of thyroid hormone receptor beta signaling (AID 588545)
Summary of the method: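 Agonist activity was read as beta-lactamase CCF4 fluorescence (405 ex, 460/530 em), scaled between DMSO (0%) and 10 nM T3 (100%), then Hill-fitted for EC50 and efficacy. HEK 293 TR-UAS-bla cells in 2% charcoal/dextran FBS medium were exposed 18 h at 37 C.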

[6] = qHTS assay for small molecule activators of the p53 signaling pathway (AID 651743; active = well fitted activation curve with a large enough effect in the signal ratio, not every such curve was filed as active; the % refers to the signal ratio; also: series mostly up to about 92 µM; % of control where 0% means no effect); conditions: HCT-116 p53RE-bla, beta-lactamase FRET ratio, 16 h; activation: stronger effect = higher value
Summary of the method: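 Read-out is fluorescence intensity from the LiveBLAzer B/G FRET substrate, added for 2 hours at room temperature after HCT-116 p53RE-bla cells had been incubated with compounds for 16 hours at 37 C.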

[7] = qHTS assay for environmental chemicals that activate the Aryl hydrocarbon Receptor (AhR) signaling pathway (AID 651777; active = well fitted curve in the direction sought with a large enough effect; an effect the other way counts as inactive or inconclusive; also: % of control where 0% means no effect; nearly all actives have a fitted effect of over 15% in size); conditions: 1A2-DRE human hepatoma cells, luciferase, 24 h; activation: stronger effect = higher value
Summary of the method: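 Concentration–response screening used 1,200 1A2-DRE cells per well, 24 hr compound exposure (37 C, 5% CO2), and One-Glo luminescence as the AhR-driven CYP1A2 reporter signal.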

[8] = molecular target: Peroxisome proliferator-activated receptor alpha (Homo sapiens) (UniProt Q07869); experiment: qHTS assay for small molecule agonists of the peroxisome proliferator-activated receptor alpha (PPARalpha) signaling pathway (AID 651778; active = well fitted curve in the direction sought with a large enough effect; an effect the other way counts as inactive or inconclusive; also: % of control where 0% means no effect); conditions: PathHunter PPARalpha complementation, chemiluminescence, 6 h; max response: stronger effect = higher value
Summary of the method: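 Chemiluminescence from complemented enzyme reported PPARalpha activation in cells after 6 hr of compound treatment at 37 C. The detection reagent was incubated for 60 min at room temperature, and compounds were scored as agonists.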

[9] = qHTS assay for small molecule agonists of the antioxidant response element (ARE) signaling pathway measured by Nrf2-dependant transcriptional activity - cell viability counter screen (AID 720653; active = well fitted curve in the direction sought with a large enough effect in the repeat runs; an effect the other way counts as inactive or inconclusive; also: potency is read from the fitted curve at half-maximal effect; as to max response: % is scaled to controls: 0 for no effect and ±100 for the full control effect); conditions: ARE-bla HepG2 viability, CellTiter-Glo ATP luminescence, 16 h; max response: stronger effect = lower value
Summary of the method: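 Cytotoxicity counter screen: intracellular ATP quantified by CellTiter-Glo luminescence in the same ARE-bla HepG2 plates, after 16 h compound exposure and a 2 h beta-lactamase substrate step.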

[10] = qHTS assay for cell viability of HEK293 cells (AID 743288; active = well fitted curve in the direction sought with a large enough effect; an effect the other way counts as inactive or inconclusive; also: nearly all actives have a fitted effect of over 50% in size; also: potency is read from the fitted curve at half-maximal effect; as to max response: % is scaled to controls: 0 for no effect and ±100 for the full control effect); conditions: ATP luminescence (CellTiter-Glo), 18 h; max response: stronger effect = lower value
Summary of the method: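 HEK293 parental, 2,000 cells/well; ≥5 h pre-incubation 37 C; pintool compound addition; 18 h, 37 C; CellTiter-Glo 30 min RT; luminescence read.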

[11] = qHTS assay for cell viability of the p53RE-bla HCT-116 cell line (AID 743292; active = well fitted curve in the direction sought with a large enough effect; an effect the other way counts as inactive or inconclusive; also: % is scaled to controls: 0 for no effect and ±100 for the full control effect; nearly all actives have a fitted effect of over 55% in size)
Summary of the method: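 Compound-exposed HCT-116 (p53RE-bla) cells, 4,000 per well, were kept 16 h at 37 C following a 5 h preincubation. Cell number was estimated from total ATP by CellTiter-Glo luminescence read after 30 min at room temperature.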

[12] = molecular target: Nuclear receptor subfamily 1 group I member 2 (Rattus norvegicus) (UniProt Q9R1A7); experiment: qHTS assay for small molecule activators of the rat pregnane X receptor (rPXR) signaling pathway (AID 651751; call rule not given here; also: 0% is about no effect); conditions: rPXR reporter cells, luciferase (One-Glo), 24 h
[13] = molecular target: Thyroid hormone receptor beta (Homo sapiens) (UniProt P10828); experiment: qHTS assay for small molecule antagonists of thyroid hormone receptor beta signaling (AID 588547; active = well fitted inhibition curve with a large enough effect in the signal ratio, with a control signal flat, not every such curve was filed as active; the % refers to the signal ratio; also: potency is read from the fitted curve at half-maximal effect); conditions: TR-UAS-bla HEK293, beta-lactamase ratio, antagonist mode, 18 h
Summary of the method: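 Inhibition of T3-driven (0.4nM final) beta-lactamase reporter activity was measured over 0.59 nM to 92 uM compound after 18 h at 37 C. The cells were GripTite HEK293 TR-UAS-bla in charcoal/dextran-stripped serum, with CCF4 ratio read-out and IC50 from Hill fits.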

[14] = qHTS assay for small molecule agonists of the antioxidant response element (ARE) signaling pathway measured by Nrf2-dependant transcriptional activity (AID 720636; active = well fitted curve in the direction sought with a large enough effect in the repeat runs; an effect the other way counts as inactive or inconclusive;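 also: HepG2 cells with an ARE-driven luciferase reporter; % of control where 0% means no effect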)
Summary of the method: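 Attachment 6 hr at 37 C, then compound versus DMSO vehicle for 16 hr in ARE-luc HepG2 cells (1% dialyzed FBS); luminescence recorded 30 min after ONE-Glo addition at room temperature.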

[15] = molecular target: Vitamin D3 receptor (Homo sapiens) (UniProt P11473); experiment: qHTS assay for small molecule antagonists of vitamin D receptor signaling (AID 588541);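 also: receptor activated by calcitriol during compound treatment; series mostly up to about 77 µM; % is scaled to controls: 0 for no effect and ±100 for the full control effect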
Summary of the method: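 Antagonist-mode beta-lactamase reporter assay: HEK293T VDR-UAS-bla cells were exposed to titrated compound alongside 1-alpha,25-dihydroxyvitamin D3 at 3 nM final for 16 h. Values were normalized to the 50 nM agonist control and DMSO basal, with IC50 and efficacy from Hill equation fits.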

[16] = qHTS assay for small molecule agonists of retinoid X receptor alpha signaling (AID 588544); conditions: HEK293T RXRa-UAS-bla, beta-lactamase reporter, 18 h; 530 nm emission;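 as to activation: 0% = DMSO basal wells and 100% = reference agonist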
[17] = molecular target: Retinoic acid receptor RXR-alpha (Homo sapiens) (UniProt P19793); experiment: as above
[18] = qHTS assay for small molecule antagonists of retinoid X receptor alpha signaling (AID 588546; active = well fitted inhibition curve with a large enough effect in the signal ratio, with a control signal flat, not every such curve was filed as active; the % refers to the signal ratio;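 also: cells stimulated with 9-cis-retinoic acid as agonist; % is scaled to controls: 0 for no effect and ±100 for the full control effect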); conditions: HEK293T RXRa-UAS-bla, beta-lactamase ratio, antagonist mode; measured here: W530 green channel, cytotoxicity proxy
Summary of the method: (§1)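 Beta-lactamase reporter inhibition, read as CCF4 fluorescence ratio (ex 405, em 460/530 nm) after 2 h at RT. HEK293T UAS-bla cells, 2500/well, were stimulated with 9-cis-RA at 500 or 100 nM final alongside test compound for 18 h at 37 C.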

[19] = molecular target: Retinoic acid receptor RXR-alpha (Homo sapiens) (UniProt P19793); experiment: as above; conditions: HEK293T RXRa-UAS-bla, beta-lactamase ratio, antagonist mode
Summary of the method: as §1

[20] = molecular target: Vitamin D3 receptor (Homo sapiens) (UniProt P11473); experiment: qHTS assay for small molecule agonists of vitamin D receptor signaling (AID 588543);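 also: 0% = DMSO basal and 100% = reference agonist control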
Summary of the method: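 Reporter cells (HEK293T, VDR-UAS-bla) were seeded in medium with 2% charcoal-stripped serum and incubated 5 h, then compounds in concentration series were added for 16 h at 37 °C. Stimulation was scaled between DMSO basal and 50 nM 1α,25-dihydroxyvitamin D3.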

Chain of Peroxisome proliferator-activated receptor delta (Homo sapiens) (Q03181 whole entry, looked up): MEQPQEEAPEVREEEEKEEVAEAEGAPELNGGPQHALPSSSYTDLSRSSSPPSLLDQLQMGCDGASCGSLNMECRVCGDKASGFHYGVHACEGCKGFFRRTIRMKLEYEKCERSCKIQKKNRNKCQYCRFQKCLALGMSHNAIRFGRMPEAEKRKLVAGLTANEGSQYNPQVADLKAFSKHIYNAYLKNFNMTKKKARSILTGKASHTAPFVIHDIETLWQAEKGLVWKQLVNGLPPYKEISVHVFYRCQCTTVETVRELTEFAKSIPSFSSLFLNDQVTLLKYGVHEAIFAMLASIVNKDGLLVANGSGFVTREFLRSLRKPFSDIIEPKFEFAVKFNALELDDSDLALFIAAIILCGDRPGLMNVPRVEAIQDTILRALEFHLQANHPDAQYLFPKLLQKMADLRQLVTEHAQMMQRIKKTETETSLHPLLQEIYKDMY
Chain of Thyroid hormone receptor beta (Homo sapiens) (P10828 whole entry, looked up): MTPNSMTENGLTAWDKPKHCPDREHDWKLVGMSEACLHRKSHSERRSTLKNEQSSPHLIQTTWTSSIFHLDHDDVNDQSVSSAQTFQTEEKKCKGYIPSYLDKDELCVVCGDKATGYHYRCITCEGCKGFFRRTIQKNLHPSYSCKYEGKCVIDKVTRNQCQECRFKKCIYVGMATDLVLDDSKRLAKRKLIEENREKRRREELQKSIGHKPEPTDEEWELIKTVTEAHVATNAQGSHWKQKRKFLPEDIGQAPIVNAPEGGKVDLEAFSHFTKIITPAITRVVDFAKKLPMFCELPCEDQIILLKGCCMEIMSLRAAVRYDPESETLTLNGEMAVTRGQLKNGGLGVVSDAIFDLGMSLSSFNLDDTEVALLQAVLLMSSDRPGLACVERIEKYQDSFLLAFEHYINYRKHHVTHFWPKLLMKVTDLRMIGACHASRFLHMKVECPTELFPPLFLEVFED
Chain of Peroxisome proliferator-activated receptor alpha (Homo sapiens) (Q07869 whole entry, looked up): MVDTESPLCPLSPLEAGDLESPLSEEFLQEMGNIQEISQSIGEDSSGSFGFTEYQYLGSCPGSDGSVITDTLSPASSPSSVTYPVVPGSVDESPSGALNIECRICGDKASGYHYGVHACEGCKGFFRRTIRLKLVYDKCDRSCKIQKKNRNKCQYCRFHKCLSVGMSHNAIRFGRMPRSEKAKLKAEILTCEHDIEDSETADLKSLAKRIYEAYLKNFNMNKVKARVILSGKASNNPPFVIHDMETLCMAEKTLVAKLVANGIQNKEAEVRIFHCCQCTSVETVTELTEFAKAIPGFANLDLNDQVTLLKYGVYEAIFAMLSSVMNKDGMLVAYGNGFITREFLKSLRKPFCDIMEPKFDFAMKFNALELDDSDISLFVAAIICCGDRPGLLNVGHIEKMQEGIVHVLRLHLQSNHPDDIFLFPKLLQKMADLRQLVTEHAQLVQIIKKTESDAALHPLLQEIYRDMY
Chain of Nuclear receptor subfamily 1 group I member 2 (Rattus norvegicus) (Q9R1A7 whole entry, looked up): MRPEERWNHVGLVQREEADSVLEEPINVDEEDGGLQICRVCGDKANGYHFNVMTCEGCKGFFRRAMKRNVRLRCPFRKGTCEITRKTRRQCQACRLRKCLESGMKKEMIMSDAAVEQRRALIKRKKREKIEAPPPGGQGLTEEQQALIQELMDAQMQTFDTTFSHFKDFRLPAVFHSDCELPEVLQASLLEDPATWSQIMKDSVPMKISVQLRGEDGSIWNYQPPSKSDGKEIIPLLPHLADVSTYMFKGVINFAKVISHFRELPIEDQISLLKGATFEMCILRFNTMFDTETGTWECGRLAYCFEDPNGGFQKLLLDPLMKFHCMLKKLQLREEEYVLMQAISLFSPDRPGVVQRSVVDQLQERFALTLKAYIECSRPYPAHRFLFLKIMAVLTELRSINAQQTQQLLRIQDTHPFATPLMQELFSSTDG
Chain of Vitamin D3 receptor (Homo sapiens) (P11473 whole entry, looked up): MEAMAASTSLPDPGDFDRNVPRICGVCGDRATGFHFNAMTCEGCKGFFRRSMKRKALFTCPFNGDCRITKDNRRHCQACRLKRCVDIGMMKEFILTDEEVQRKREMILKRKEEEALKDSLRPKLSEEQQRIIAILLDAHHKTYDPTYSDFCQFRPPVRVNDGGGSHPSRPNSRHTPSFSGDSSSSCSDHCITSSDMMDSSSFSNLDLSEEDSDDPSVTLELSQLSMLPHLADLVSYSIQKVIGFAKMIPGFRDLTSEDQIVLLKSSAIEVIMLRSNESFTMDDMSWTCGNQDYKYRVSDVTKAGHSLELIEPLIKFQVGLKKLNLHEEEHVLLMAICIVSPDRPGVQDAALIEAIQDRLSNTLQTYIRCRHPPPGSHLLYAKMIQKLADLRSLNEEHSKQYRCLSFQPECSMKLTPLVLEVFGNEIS
Chain of Glucocorticoid receptor (Homo sapiens) (P04150 whole entry, looked up): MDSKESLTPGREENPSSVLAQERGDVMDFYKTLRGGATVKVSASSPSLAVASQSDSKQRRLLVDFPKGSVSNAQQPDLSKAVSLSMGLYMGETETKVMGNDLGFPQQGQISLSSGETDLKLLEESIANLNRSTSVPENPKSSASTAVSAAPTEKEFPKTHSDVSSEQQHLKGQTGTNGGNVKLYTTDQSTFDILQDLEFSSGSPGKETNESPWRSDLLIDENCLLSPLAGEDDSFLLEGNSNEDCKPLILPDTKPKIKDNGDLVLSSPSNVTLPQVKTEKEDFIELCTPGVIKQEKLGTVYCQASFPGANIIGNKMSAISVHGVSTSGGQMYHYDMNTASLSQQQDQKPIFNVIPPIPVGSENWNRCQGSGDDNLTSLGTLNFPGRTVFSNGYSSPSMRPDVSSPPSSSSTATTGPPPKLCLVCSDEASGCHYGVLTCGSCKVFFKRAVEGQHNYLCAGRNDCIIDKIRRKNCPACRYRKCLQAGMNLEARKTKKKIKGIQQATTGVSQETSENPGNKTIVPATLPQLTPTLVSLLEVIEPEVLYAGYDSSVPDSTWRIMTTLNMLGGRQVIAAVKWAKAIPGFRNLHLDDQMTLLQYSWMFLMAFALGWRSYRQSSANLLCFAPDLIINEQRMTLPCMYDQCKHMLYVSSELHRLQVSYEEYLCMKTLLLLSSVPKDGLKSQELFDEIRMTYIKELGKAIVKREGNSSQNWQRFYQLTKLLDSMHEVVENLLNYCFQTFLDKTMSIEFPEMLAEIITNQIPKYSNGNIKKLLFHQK
Chain of Bile acid receptor (Homo sapiens) (Q96RI1 whole entry, looked up): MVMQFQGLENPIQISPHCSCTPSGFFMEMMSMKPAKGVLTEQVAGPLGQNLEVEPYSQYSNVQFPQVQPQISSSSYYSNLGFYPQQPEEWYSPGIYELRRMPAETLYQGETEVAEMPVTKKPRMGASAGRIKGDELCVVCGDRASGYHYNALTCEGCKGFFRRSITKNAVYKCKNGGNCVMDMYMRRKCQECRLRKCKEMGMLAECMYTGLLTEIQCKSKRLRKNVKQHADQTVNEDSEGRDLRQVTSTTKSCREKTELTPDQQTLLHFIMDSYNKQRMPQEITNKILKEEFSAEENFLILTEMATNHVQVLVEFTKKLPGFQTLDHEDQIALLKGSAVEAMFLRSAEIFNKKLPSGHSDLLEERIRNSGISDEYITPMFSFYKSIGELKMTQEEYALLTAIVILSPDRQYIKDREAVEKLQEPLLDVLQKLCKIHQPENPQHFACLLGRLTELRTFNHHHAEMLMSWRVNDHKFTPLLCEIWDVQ
Chain of Retinoic acid receptor RXR-alpha (Homo sapiens) (P19793 whole entry, looked up): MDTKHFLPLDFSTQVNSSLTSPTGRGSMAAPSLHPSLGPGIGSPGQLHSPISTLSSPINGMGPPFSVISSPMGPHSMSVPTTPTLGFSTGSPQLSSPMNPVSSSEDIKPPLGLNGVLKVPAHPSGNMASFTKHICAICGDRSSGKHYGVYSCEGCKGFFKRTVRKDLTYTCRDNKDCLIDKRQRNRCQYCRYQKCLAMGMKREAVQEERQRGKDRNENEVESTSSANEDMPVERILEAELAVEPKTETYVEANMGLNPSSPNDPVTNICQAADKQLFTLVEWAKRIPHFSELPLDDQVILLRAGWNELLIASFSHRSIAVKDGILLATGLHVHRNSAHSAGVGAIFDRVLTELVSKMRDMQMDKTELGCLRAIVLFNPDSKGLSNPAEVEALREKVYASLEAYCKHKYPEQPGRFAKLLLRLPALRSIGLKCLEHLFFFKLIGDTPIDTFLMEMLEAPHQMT

CC(C)N(C(=O)COc1nnc(C(F)(F)F)s1)c1ccc(F)cc1
inactive: activation [1] 0.828% | Potency [2] | outcome [3] | Potency [5] | activation [6] 0.0644% | activation [7] -0.614% | max response [8] -0.147% | max response [9] -9% | max response [10] -8% | Potency [11] | max response [12] -3.84%
-37.1%: max response [4]

CC(C)(C)C(O)/C(=C\c1ccc(Cl)cc1Cl)n1cncn1 (stereo unspecified)
active: Potency [2] 35.5 µM
inactive: activation [1] 1.69% | Potency [5] | activity change % (negative = inhibition) [13] -35.6% | activation [6] 9.12% | activation [7] 6.02% | max response [8] 1.97% | Potency [14] | max response [9] -10.7% | max response [10] -6.74%

CC1=C(C(=O)Nc2ccccc2)S(=O)(=O)CCO1
active: Potency [13] 39.8 µM
inactive: activation [1] -2.72% | Potency [5] | activation [7] -2.25% | max response [9] -1.32% | max response [10] -49.4% | Potency [11] | max response [12] -5.83%

CCCCOCCOC(C)=O
-10.5%: max response [4]
inactive: activation [1] 1.59% | Potency [2] | outcome [3] | Potency [15] | Potency [17] | Potency [5] | max response [19] -8.99% | activity change % (negative = inhibition) [13] -3.6% | activation [6] 0.23% | activation [7] 0.977% | max response [8] 0.401% | Potency [14] | max response [9] -5.86% | max response [10] -2.95% | max response [12] 2.29%
-13.2%: max response [16]
-13.5%: max response [18]

O=[N+]([O-])c1ccc(Cl)c([N+](=O)[O-])c1
inactive: activation [1] 16.6% | activation [7] -11.5% | max response [8] -3.79% | Potency [14] | Potency [11] | max response [12] -13.5%
active: Potency [9] 44.7 µM | Potency [10] 50.1 µM

Nc1cccc(Cl)c1Cl
30.5%: max response [4]
-14.5%: max response [18]
-11.4%: max response [16]
inactive: activation [1] 2.15% | Potency [2] | outcome [3] | Potency [15] | Potency [17] | Potency [5] | max response [19] -4.45% | activation [6] -4.27% | activation [7] -0.499% | Potency [14] | max response [9] -14.4% | max response [10] -1.9% | Potency [11] | max response [12] 0.634%

CNC(=O)Oc1cccc(N=CN(C)C)c1
inactive: activation [1] -2.76% | outcome [3] | Potency [15] | outcome [20] | Potency [17] | Potency [5] | max response [19] 10.6% | activity change % (negative = inhibition) [13] 4.27% | activation [6] -4.39% | activation [7] 0.739% | max response [8] 2.04% | Potency [14] | max response [9] -21.4% | max response [10] -9.91% | max response [12] -4.82%
-11.7%: max response [18]
1.64%: max response [16]
16.5%: max response [4]
